Source: paper PMC12670160, “A drug-repurposing screen of FDA- and EMA-approved drugs identifies two NF-κB inhibitors active against eumycetoma” (Journal of Antimicrobial Chemotherapy, 2025)

test system: M. mycetomatis strain mm55; parameters: species or system Madurella mycetomatis MM55 hyphae; CellTiter-Glo 3D luminescence viability of fungal hyphae, single-point 2 uM library screen, per cent of growth control; settings: primary screen, metabolic activity vs growth control; 96 h, 2 µM; inhibitor
Procedure: To determine the in vitro susceptibility of M. mycetomatis to the compounds, a hyphal inoculum was prepared as described elsewhere.[19] This M. mycetomatis hyphal suspension (60 µL) was added to each of the wells in the 384-well plate, leading to a final testing concentration of 2 µM per compound. Each plate also contained a growth control (60 µL of M. mycetomatis hyphal suspension, plus 0.6 µL of DMSO) and a negative control (60 µL of culture medium, plus 0.6 µL of DMSO). Plates were then incubated for 4 days at 37°C, after which 30 µL of CellTiter-Glo 3D Cell Viability reagent was added to every well.[19] After 25 min of incubation at room temperature, the luminescence was measured with a CytoFluor Series 4000 luminometer (PerSeptive Biosystems, Framingham, MA, USA). To determine the metabolic activity, the following formula was used: where, GC is growth control and NC is negative control. The luminescence measured for the GC is considered as 100% metabolic activity. The luminescence for the NC is considered as 0% metabolic activity. […] The Oncode Drug Repurposing library was based on the drug repurposing library from the Drug Repurposing Hub of the Broad Institute and recreated by the Oncode institute.[13] The library contained 5631 drugs.[18] […]

Q: For `C[N+]1(C)CCc2cc3c(cc2[C@H]1[C@@H]1OC(=O)c2c1ccc1c2OCO1)OCO3` [ONC0000006, bicucullinemethochloride], which “% viability” value is on record?
A: 85.19%

Q: How did the “% viability” value turn out when `C[C@]12CC[C@@H]3c4ccc(OC(=O)N(CCCl)CCCl)cc4CC[C@H]3[C@@H]1CC[C@@H]2OP(=O)(O)O` [ONC0003506, estramustine phosphatena] was run?
A: 76.07%
